Compounds without any hit were thinned out: in the full panel of roughly 83,000, 20% have a hit.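 Compound tested at a single concentration for 48 hours in 96-well plates; a percent growth value below 10 was scored as active.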 Values without a mark were called inactive. Calls of active or inactive are those of the source.
These compounds were tested on MDA-MB-468 breast (assay: NCI-60 one-dose screen, 48 h (100 = growth as untreated, 0 = no growth, -100 = all killed)). Settings: 10 µM unless noted.

| Compound | growth |
| --- | --- |
| Cc1cc(N2CCN(CC(=O)Nc3ccc4c(ccn4Cc4ccccc4)c3)CC2)nc(N2CCOCC2)n1 | 67% |
| Cn1cc(-c2nonc2-c2c[nH]c3ccccc23)c2ccccc21 | -4.56% (active) |
| CCN(CC)c1cc2oc3cc(N)cc(=N)c-3nc2cc1C | 38.3% |
| O=C(Nc1ccccc1)Nc1cccc(-n2cc(-c3ccncc3)c(-c3ccc(O)c(Cl)c3)n2)c1 | 54.8% |
| CSc1nc(=O)n(Cc2ccc(F)cc2)c(=O)n1Cc1ccc(C)cc1 | 112% |
| O=C(Nc1ccccc1)c1cc2ccccc2s1 | 89.1% |
| OC1COC(OCc2ccccc2)C(O)C1O (stereo not given) | 94.8% |
| COc1ccc2cc(C(C)C(=O)Nc3ccc(-c4n[nH]c(=S)n4C4CCCCC4)cc3)ccc2c1 (stereo not given) | 111% |
| COc1cccc(C2=NN3C(C2)c2ccccc2OC3c2ccc(/C=C3\SC(=O)NC3=O)cc2)c1 (stereo not given) | 102% |
| O=[N+]([O-])c1ccccc1CN1CCCCC1 | 89.3% |
| c1ccc(CO[C@H]2CO[C@H]3[C@@H]2OC[C@H]3OCc2ccccc2)cc1 | 112% |
| CCCCOP(=O)(OCCCC)C(C(=O)OCC)C(CC(=O)OCC)C(=O)OCC (stereo not given) | 124% |
| Cc1ccc2c(c1)C(C)Cc1c(N(C)C)ncnc1N2C (stereo not given) | 13% |
| N#CSCC1CC(O)(c2ccccc2)C(c2ccccc2)C(c2ccc(F)cc2)O1 (stereo not given) | -13.4% (active) |
| O=C(O)C(c1ccccc1)C(O)c1ccccc1 (stereo not given) | 101% |
| COc1ccc(/C(=N\O)c2cc(C)c(OC)c(C)c2)cc1O | 44.4% |
| COc1cccc(-c2cc(-c3cccs3)c(C#N)c(=O)[nH]2)c1 | 107% |
| COc1ccc(/C=C2\CN(C(=O)CCN3CCC(=NO)CC3)C/C(=C\c3ccc(OC)cc3)C2=O)cc1 | -27.5% (active) |
| Nc1ccc(C2=CC(c3ccc(Cl)cc3)N3C=CSC3=N2)cc1 (stereo not given) | -77.1% (active) |
| CCCCN1CCN(c2ccc3nc(-c4ccc5nc(-c6ccc(C(F)(F)F)cc6)[nH]c5c4)[nH]c3c2)CC1 | -62.1% (active) |

| Compound | growth |
| --- | --- |
| CCCCC/C=C\C/C=C/CCCCCCCCNC(=O)Nc1ccc([N+](=O)[O-])cc1 | 84.5% |
| C[C@@H](C(=O)NCCCC#Cc1cnc(Nc2ccc(C#N)cc2)nc1NC1CC1)N(C)C(=O)/C=C/CN(C)C | 39.2% |
| Cc1nn(-c2cc(NC3CCC(O)CC3)c3c(=O)[nH]c(CCC(F)(F)F)cc3c2)c2c1C(=O)CC(C)(C)C2 (stereo not given) | 5.19% (active) |
| O=C1C=C(OCC=C(C(F)(F)F)C(F)(F)F)c2ccccc2C1=O | -51.2% (active) |
| N#CC[C@H](C1CCCC1)n1cc(-c2ncnc3[nH]ccc23)cn1 | 71.3% |
| O=C(Nc1cccc2ccccc12)c1cc2c(cc1Br)OCO2 | 95.4% |
| CC(=N\N=C(N)N)/C(=N/N=C(N)N)c1ccccc1 | 39.6% |
| CC(=O)Oc1ccccc1C(=O)N(Cc1ccc2c(Cl)cc(Cl)c(O)c2n1)c1ccccc1 | 40.9% |
| CNC(=O)NCC1OC(n2cnc3c(NC(=O)Nc4ccccc4)ncnc32)C2OC(C)(C)OC12 (stereo not given) | 101% |
| CN(C)c1ccc(S(=O)(=O)O)cc1 | 106% |
| CC(=O)N1N=C(c2cccc(Nc3ccncc3)c2)CC1c1ccccc1 (stereo not given) | 79.8% |
| COc1ccc2oc(=O)cc(-c3nc4ccc(N)cc4[nH]3)c2c1 | 83.9% |
| CC(=O)Nc1ccc(NC(=O)Nc2cccc(-c3nc(-c4ccc(NC(=O)c5cccnc5)cc4Cl)no3)c2)cc1C(F)(F)F | -84.7% (active) |
| CNC(=O)c1cc(Oc2ccc(NC(=O)Nc3ccc(Cl)c(C(F)(F)F)c3)c(F)c2)ccn1 | -49.1% (active) |
| O=C(O)c1ccc(-n2cc(/C=N/Nc3ccc(F)cc3)c(-c3cccc(C(F)(F)F)c3)n2)cc1 | 90.8% |
| O=C1NC(=O)C2(CCc3ccccc32)N1 (stereo not given) | 106% |
| CN(C)CCOc1ccc2c(c1)C(=O)/C(=C\c1ncc([N+](=O)[O-])n1C)C2 | -78.5% (active) |
| CCOC(=O)CC[C@H](NC(=O)c1ccc(N(C)Cc2cnc3nc(N)nc(N)c3n2)c2ccccc12)C(=O)OCC | 27.1% |
| CCOC(=O)C1=C(C(=O)c2ccccc2)C(c2cccc([N+](=O)[O-])c2)C(C(=O)c2ccccc2)=C(C(=O)OCC)N1 | 83.2% |
| O=C(Nc1nccs1)c1noc2ccccc12 | 87.3% |

Source: PubChem BioAssay (NCI)
